A short description of assay [1]: E. coli DRC41 culture turbidity changes, primary screen, E. coli filamentation inducer project, strain DRC41, OD650, 48 h (AID 1152).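 Also: E. coli MC1000 strain DRC41 lacking acrAB efflux pump and sulA.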 The conditions noted are these: E. coli DRC41 (acrAB sulA), higher = more signal, called active from +8 up or from −8 down.
The nature of assay [2]: small-molecule binders of probe aLefty1, primary screen, biochemical, small-molecule microarray, 635/667 nm fluorescence (AID 1153).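 Also: score merges spot fluorescence with signal-to-noise ratio from the scanned slide images.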 The settings on record: higher = more signal.
The nature of assay [3]: PSAC antagonists in infected red cells, primary screen, cell-based, P. falciparum Indochina, OD700, 1 h (AID 1154). The settings on record: P. falciparum Indochina infected RBC osmotic lysis, higher = more signal, called active from +8 up or from −8 down.
Assay [4] in a line: PSAC antagonists in infected red cells, primary screen, cell-based, P. falciparum Indochina, OD700, 2 h (AID 1155).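 Also: lysis reports solute entry through the parasite surface anion channel PSAC; channel blockers reduce lysis of infected cells.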 The settings on record: P. falciparum Indochina infected erythrocytes, osmotic lysis OD700; higher = more signal, called active from +8 up or from −8 down.
Assay [5] is described as follows: osmotic lysis modulators in infected erythrocytes, primary screen, PSAC antagonist project, cell-based, P. falciparum Indochina, OD700, 3 h (AID 1156). The conditions noted are these: higher = more signal, called active from +8 up or from −8 down.
The nature of assay [6]: PSAC antagonists in infected red cells, primary screen, cell-based, P. falciparum Indochina, OD700, 18 h (AID 1157). The settings on record: P. falciparum Indochina infected erythrocytes, osmotic lysis OD700, 18 h; higher = more signal, called active from +8 up or from −8 down.
A short description of assay [7]: modulators of S6 phosphorylation in cells, primary screen, cell-based, A549, cytoblot, luminescence, serum-stimulated (AID 1158).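 Also: serum-stimulated A549 lung adenocarcinoma cells; signal is phosphorylated S6 detected by cytoblot immunostaining with HRP secondary.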 The settings on record: A549 phospho-S6 cytoblot, 5 h, higher = more signal.
Assay [8] deals with NADPH oxidase 2 (Homo sapiens) (UniProt P04839). Kind of assay: NOX2-dependent H2O2 signal modulators, primary screen, NOX inhibitor project, cell-based, HEK293-NOX2, PMA-stimulated, Amplex Red fluorescence (AID 1159). Also: test concentration not given here. The conditions noted are these: 45 min, higher = more signal, called active from +8 up or from −8 down.
In assay [9] the target is NADPH oxidase 4 (Homo sapiens) (UniProt Q9NPH5). Kind of assay: NOX4-dependent H2O2 signal modulators, primary screen, NOX inhibitor project, cell-based, HEK293-NOX4, tetracycline-induced, Amplex Red fluorescence (AID 1160). The conditions noted are these: 45 min, higher = more signal, called active from +8 up or from −8 down.
Assay [10] concerns the target NADPH oxidase 5 (Homo sapiens) (UniProt Q96PH1). Kind of assay: NOX5-dependent H2O2 signal modulators, primary screen, NOX inhibitor project, cell-based, HEK293-NOX5, Amplex Red fluorescence (AID 1161). The conditions noted are these: HEK293-NOX5, ionomycin, 45 min, higher = more signal.
Assay [11] can be described thus: A549 cell viability effects, profiling panel, calcein-AM fluorescence, 48 h, basal (AID 1162). Also: test concentration not given here. The conditions noted are these: higher = more signal.
Assay [12] can be described thus: adipocyte viability effects, profiling panel, cell-based, 3T3-L1 adipocytes, calcein-AM fluorescence, 48 h, basal (AID 1163). Also: test concentration not given here. The settings on record: 3T3-L1 adipocytes viability, higher = more signal.
Assay [13] is described as follows: HepG2 cell viability effects, profiling panel, calcein-AM fluorescence, 48 h, basal (AID 1164). Also: test concentration not given here. The conditions noted are these: higher = more signal.
Assay [14] is described as follows: MM1S cell viability effects, profiling panel, calcein-AM fluorescence, 48 h, basal (AID 1165).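 Also: viability of MM1S multiple myeloma cells under basal unstimulated conditions; test concentration not given here.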 The conditions noted are these: higher = more signal.
Assay [15] can be described thus: basal RPMI8226 viability, no added stimulus, profiling panel, cell-based, calcein-AM fluorescence, 48 h, PK04 Diversity Set (AID 1166).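 Also: cells grown under basal conditions without added stimulus; test concentration not given here.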 The conditions noted are these: RPMI8226 myeloma viability, higher = more signal.
Assay [16] in a line: basal HepG2 mitochondrial membrane potential changes, profiling panel, cell-based, JC-1 fluorescence, 24 h, 100 nL compound (AID 1167). Also: test concentration not given here. The conditions noted are these: higher = more signal.
The nature of assay [17]: basal 3T3-L1 adipocyte mitochondrial potential changes, profiling panel, cell-based, JC-1 fluorescence, 3T3-L1 adipocytes, 24 h, 100 nL compound (AID 1168). Also: test concentration not given here. The conditions noted are these: JC-1 mitochondrial fluorescence, higher = more signal, called active from +8 up or from −8 down.
The nature of assay [18]: basal RPMI8226 mitochondrial membrane potential changes, profiling panel, cell-based, JC-1 fluorescence, 24 h, 100 nL compound (AID 1169). Also: test concentration not given here. The conditions noted are these: RPMI8226 myeloma, JC-1 mitochondrial potential fluorescence, higher = more signal.
Assay [19] can be described thus: basal MM1S mitochondrial membrane potential changes, profiling panel, cell-based, JC-1 fluorescence, 24 h, 100 nL compound (AID 1170). Also: test concentration not given here. The conditions noted are these: higher = more signal.
A short description of assay [20]: A549 lung cancer cell viability effects, profiling panel, resazurin fluorescence, 24 h, PK04 Diversity Set (AID 1171). Also: test concentration not given here. The conditions noted are these: higher = more signal, called active from +8 up or from −8 down.

The source made the active and inactive calls.

NADPH oxidase 4 (Homo sapiens), sequence (Q9NPH5 whole entry, looked up): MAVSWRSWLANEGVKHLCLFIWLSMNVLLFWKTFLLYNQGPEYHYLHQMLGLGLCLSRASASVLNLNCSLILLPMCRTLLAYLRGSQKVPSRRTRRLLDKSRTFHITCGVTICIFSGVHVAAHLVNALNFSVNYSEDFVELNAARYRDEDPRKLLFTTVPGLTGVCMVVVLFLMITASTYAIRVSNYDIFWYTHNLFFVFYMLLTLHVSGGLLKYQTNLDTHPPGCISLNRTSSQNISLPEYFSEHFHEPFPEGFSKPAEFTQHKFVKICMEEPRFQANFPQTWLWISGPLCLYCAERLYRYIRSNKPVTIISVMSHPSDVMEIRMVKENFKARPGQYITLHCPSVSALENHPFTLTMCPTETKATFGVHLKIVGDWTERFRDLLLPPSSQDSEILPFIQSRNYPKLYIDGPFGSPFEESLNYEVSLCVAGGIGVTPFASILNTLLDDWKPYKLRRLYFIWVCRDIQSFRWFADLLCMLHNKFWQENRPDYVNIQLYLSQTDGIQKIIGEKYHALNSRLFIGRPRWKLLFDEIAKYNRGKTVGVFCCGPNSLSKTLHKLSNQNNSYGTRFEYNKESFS
NADPH oxidase 5 (Homo sapiens), sequence (Q96PH1 whole entry, looked up): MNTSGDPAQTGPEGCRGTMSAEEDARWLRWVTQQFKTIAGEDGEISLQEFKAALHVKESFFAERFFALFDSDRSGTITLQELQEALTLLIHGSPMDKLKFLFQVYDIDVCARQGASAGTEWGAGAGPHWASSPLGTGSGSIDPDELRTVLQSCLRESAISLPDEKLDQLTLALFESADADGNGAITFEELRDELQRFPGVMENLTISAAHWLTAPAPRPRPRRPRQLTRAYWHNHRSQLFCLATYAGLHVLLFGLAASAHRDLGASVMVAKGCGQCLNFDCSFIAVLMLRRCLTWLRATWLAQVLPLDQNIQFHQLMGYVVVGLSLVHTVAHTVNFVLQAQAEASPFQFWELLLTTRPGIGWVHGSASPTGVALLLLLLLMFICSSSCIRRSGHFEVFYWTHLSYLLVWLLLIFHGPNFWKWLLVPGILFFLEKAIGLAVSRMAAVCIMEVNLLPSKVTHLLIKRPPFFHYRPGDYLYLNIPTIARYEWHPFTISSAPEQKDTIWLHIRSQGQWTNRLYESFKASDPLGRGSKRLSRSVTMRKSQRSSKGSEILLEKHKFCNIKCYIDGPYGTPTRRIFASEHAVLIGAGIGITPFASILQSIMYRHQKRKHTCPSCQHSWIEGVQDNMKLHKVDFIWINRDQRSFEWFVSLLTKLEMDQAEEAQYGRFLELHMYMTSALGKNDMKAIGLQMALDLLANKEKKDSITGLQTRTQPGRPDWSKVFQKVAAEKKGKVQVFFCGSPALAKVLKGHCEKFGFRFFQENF
NADPH oxidase 2 (Homo sapiens), sequence (P04839 whole entry, looked up): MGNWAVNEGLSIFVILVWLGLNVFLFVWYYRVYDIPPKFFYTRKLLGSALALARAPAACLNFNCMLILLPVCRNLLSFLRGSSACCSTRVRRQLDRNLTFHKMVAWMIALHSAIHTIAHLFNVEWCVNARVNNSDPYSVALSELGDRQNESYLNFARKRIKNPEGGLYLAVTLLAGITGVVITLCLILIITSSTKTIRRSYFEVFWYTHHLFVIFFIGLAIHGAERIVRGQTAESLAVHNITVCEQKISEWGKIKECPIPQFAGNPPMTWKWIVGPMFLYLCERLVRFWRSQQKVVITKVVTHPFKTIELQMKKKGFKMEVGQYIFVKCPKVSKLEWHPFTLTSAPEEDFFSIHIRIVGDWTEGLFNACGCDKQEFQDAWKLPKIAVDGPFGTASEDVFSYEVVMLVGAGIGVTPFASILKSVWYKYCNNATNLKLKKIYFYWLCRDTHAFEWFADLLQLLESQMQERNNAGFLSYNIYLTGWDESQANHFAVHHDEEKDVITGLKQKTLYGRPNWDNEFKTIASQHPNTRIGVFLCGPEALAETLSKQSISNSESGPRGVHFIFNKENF

In the case of `C=CCN1Cc2ccccc2C[C@]2(N=C(c3ccc(OCCCO)cc3)O[C@@H]2c2ccccc2)C1=O`, the z-score in assay [1] was 1.35 (inactive); in assay [3] it was 24.3 (active); in [4], 12.6 (active); in assay [5], -0.0845 (inactive); in [6] it was 1.93 (inactive); in assay [7] it was 1.95. The z-score in [8] is -2.9 (inactive); in assay [9] it was 0.272 (inactive); in assay [10] it was -2.7; in assay [11], -0.584; in [12], 0.975; in assay [13], -0.676. In addition, the z-score in [14] was -3.58; in assay [15], -3.71; in [16] it was 0.96; in assay [17] it was 0.101 (inactive); in [18] it was -1.16; in [19] it was -0.762. The z-score in assay [20] was -2.13 (inactive). In addition, the composite z-score in [2] was determined as 0.32.
On to `CN1C(=O)C2C(C1=O)C1C=C(c3ccc(CO)cc3)C2C(C2CC2)N1Cc1sc2ccccc2c1Cl` (stereo not given), for which the z-score in assay [1] is 0.743 (inactive); in assay [3], 20.7 (active); in [4], 5.75 (inactive); in [5] it was 0.713 (inactive); in assay [6], 1.82 (inactive); in assay [7] it was 0.0504. The z-score was -3.97 (inactive) in [8]; -0.852 (inactive) in [9]; -3.7 in [10]; -0.245 in assay [11]; 0.612 in [12]; 1.79 in assay [13]. Besides, the z-score in assay [14] was -3.2; in [15] it was -4.33; in assay [16], 2.19; in assay [17], 0.46 (inactive); in assay [18], -0.957; in assay [19], -2.05. The z-score in assay [20] is -2.15 (inactive). In addition, in [2], the composite z-score came to 0.146.
For `Cc1ccc(S[C@]2(C(=O)NCC(C)C)CC(=O)N(Cc3ccccc3)[C@@H]2c2ccc(CO)cc2)cc1`, the z-score is -0.747 (inactive) in assay [1]; 2.36 (inactive) in [3]; 0.522 (inactive) in [4]; -0.111 (inactive) in [5]; 0.451 (inactive) in assay [6]; 0.138 in assay [7]. The z-score in [8] is -0.336 (inactive); in [9], 0.361 (inactive); in [10], 0.499; in [11], 0.204; in [12], 0.38; in [13], -0.056. For the same molecule, the z-score in assay [14] is -1.32; in [15] it was -0.152; in assay [16] it was -0.135; in [17], -0.239 (inactive); in assay [18], 0.205; in assay [19] it was 0.435. Besides, the z-score in assay [20] was 1.23 (inactive). In assay [2], this molecule gave a composite z-score of 0.171.
Consider `CCCCC(=O)N(Cc1ccccc1F)[C@@H]1CC(C(=O)NCCO)=C[C@H](Oc2c(I)cc(CO)cc2OC)[C@H]1O`, for which the z-score was 0.381 (inactive) in assay [1]; 5.42 (inactive) in [3]; 3.13 (inactive) in assay [4]; 2.17 (inactive) in [5]; 1.48 (inactive) in [6]; 0.245 in assay [7]. Further, the z-score in [8] is 1.27 (inactive); in [9], 0.438 (inactive); in [10], -3.95; in [11], -0.435; in [12] it was 1.65; in assay [13], -0.765. For the same molecule, the z-score in [14] is 0.364; in [15] it was -1.7; in assay [16], 0.197; in assay [17], -0.916 (inactive); in assay [18], -0.325; in [19], -0.0648. Also, the z-score in assay [20] is -0.873 (inactive). The molecule also returned a composite z-score in assay [2] of 0.298.
Regarding `CCCCC(=C=CC[C@H](O)c1ccccc1OCCO)C[C@H](O)c1cc(Cl)cc(Cl)c1O`, the z-score in [1] was -0.0999 (inactive); in assay [3], 15.9 (active); in assay [4], 2.79 (inactive); in [5], -0.179 (inactive); in assay [6], 1.46 (inactive); in assay [7] it was 0.276. The z-score in assay [8] was -0.565 (inactive); in [9], -1.5 (inactive); in [10] it was -2.02; in [11], 0.441; in assay [12] it was -0.0739; in [13], 0.105. The z-score is -3.29 in assay [14]; -2.59 in assay [15]; -0.605 in assay [16]; 0.201 (inactive) in assay [17]; -0.655 in [18]; -1.13 in assay [19]. Also, the z-score in assay [20] is 0.135 (inactive). The molecule also came in with a composite z-score in assay [2] of -0.0989.
As to `C=CCC(OC(C)=O)[C@@H]1[C@@H](N(Cc2cc3ccccc3o2)C(=O)c2ccc(-c3ccccc3)cc2)c2cc(OCCCO)ccc2N1C(=O)Cc1ccc2ccccc2c1` (stereo not given in full), the z-score in [1] was -0.0233 (inactive); in assay [3] it was 0.574 (inactive); in assay [4], -0.344 (inactive); in [5], -0.145 (inactive); in [6] it was 0.26 (inactive); in assay [7] it was 0.233. The z-score in assay [8] is 0.972 (inactive); in assay [9], -0.906 (inactive); in [10] it was 1.53; in assay [11], 0.809; in [12], 0.778; in assay [13], 1.48. Moreover, the z-score in assay [14] was 0.372; in assay [15], -0.0122; in [16] it was 1.64; in [17] it was -0.211 (inactive); in [18], -0.0273; in assay [19] it was 0.293. Besides, the z-score in assay [20] was 0.483 (inactive). This molecule also returned a composite z-score in assay [2] of -0.0984.
For `CC(C)(C)OC(=O)CC[C@@]1(C(N)=O)N=C(c2ccc(OCCCO)cc2)O[C@@H]1c1ccccc1N=[N+]=[N-]`, the z-score in assay [1] was 1.3 (inactive); in assay [3], 30.8 (active); in assay [4], 31.3 (active); in [5] it was 2.05 (inactive); in assay [6], 2.73 (inactive); in assay [7] it was -0.207. The z-score in assay [8] is 1.57 (inactive); in [9] it was -0.154 (inactive); in assay [10], -1.44; in assay [11], 1.37; in assay [12], 0.337; in assay [13], 2.25. Further, the z-score in [14] is 1.46; in [15] it was 0.415; in [16], 0.221; in assay [17], 0.951 (inactive); in [18], -0.892; in assay [19], -0.706. Moreover, the z-score in [20] was -0.763 (inactive). Further, the composite z-score in assay [2] is 0.224.
With `C=CCOC(=O)[C@H]1[C@@H]2C(=O)O[C@@H](c3ccccc3)[C@@H](c3ccccc3)N2[C@@H](c2ccc(OCCOC(=O)[C@@H]3C[C@@H]4C(=O)NCC(=O)N4[C@@H]3c3ccc(O)cc3)cc2)[C@]12C(=O)Nc1ccc(I)cc12`, the z-score in [1] was -0.481 (inactive); in [3] it was 1.63 (inactive); in [4], 1.39 (inactive); in assay [5] it was 1.49 (inactive); in assay [6] it was 0.816 (inactive); in assay [7], 0.361. In addition, the z-score in assay [8] was 1.57 (inactive); in assay [9], 1.28 (inactive); in [10] it was 1.61; in assay [11], -0.566; in [12] it was -0.907; in assay [13], -0.368. The z-score in [14] was -0.0033; in assay [15] it was 0.169; in assay [16], -1.55; in assay [17], 0.459 (inactive); in assay [18] it was -0.688; in [19], -1.1. For the same molecule, the z-score in assay [20] is -0.148 (inactive). The same molecule had a composite z-score in [2] of 0.0545.
`O=C1c2ccccc2[C@@]2(Cc3ccccc3N(Cc3ccccc3)C2=O)[C@H](c2ccc(CO)cc2)N1Cc1ccccc1C(F)(F)F`: the z-score in [1] is 0.165 (inactive); in [3] it was 1.92 (inactive); in [4], -0.0022 (inactive); in assay [5] it was 0.678 (inactive); in assay [6] it was -0.112 (inactive); in assay [7], -0.106. For the same molecule, the z-score in assay [8] was -2.24 (inactive); in assay [9], 0.148 (inactive); in [10], 1.77; in assay [11] it was 0.74; in assay [12], 1; in assay [13] it was 1.22. Also, the z-score in assay [14] is 0.166; in assay [15] it was 0.816; in assay [16], 1.28; in assay [17], 0.084 (inactive); in assay [18], -0.0385; in [19] it was 0.29. For the same molecule, the z-score in assay [20] was -1.16 (inactive). This molecule registered a composite z-score in [2] of 0.152.

The record behind these values is PubChem BioAssay.
